# Pf Dd2 growth: qHTS Primary assay for Inhibitors of Plasmodium falciparum Dd2 growth in vitro | actives 4.3% (n = 120,000) | Potency, µM (highest dose often 28.9 µM), without a hit: at the highest dose activity, negative = inhibition, usual class: inhibitors | AID 1347417, 2020 | P. falciparum Dd2 growth, SYBR Green, 72 h; active = well fitted inhibition curve with a large enough effect;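 also: plate controls were DMSO vehicle for no effect and reference drug for full effect; nearly all actives have a fitted effect of over 65% in size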
#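 Infected erythrocytes (Dd2, 0.3% parasitemia, 2.5% hematocrit final) are added to compound in RPMI-1640/Albumax II medium, grown 72 h at 37C in low oxygen, then lysed with saponin/Triton-X containing SYBR Green and read by fluorescence.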
# Starred values were filed as active, the others as inactive; i = inactive; [ ] = another dose, or the depositor's remark. The sample as a whole holds a higher share of hits than the screen did. Potency is read from the fitted curve at half-maximal effect.
SMILES,Pf Dd2 growth
CC(=O)N1CCC(N2CCC[C@H]2c2nc(-c3ccc(N4CCC(C(N)=O)CC4)nc3)no2)CC1,i
COc1ccc(-c2nc3c(C)cccc3cc2CN2CC[C@@H](O)C2)cc1,-25%
O=C(NC1CCCC1)c1ccc2c(c1)N(Cc1ccccc1F)C(=O)c1ccccc1S2,i
COc1cc(OC)cc(C(=O)N2CCCN(S(C)(=O)=O)c3ccccc32)c1,-15%
COc1ccc(/C=C\c2onc(C)c2S(=O)(=O)N2CCC(C(=O)Nc3cccc(OC)c3)CC2)cc1,8.9µM*
CC(C)Cn1c(CNC(=O)OC(C)(C)C)nc2cccnc21,11%
COc1cccc(CN2C[C@@H](COCC3CC3)[C@H](c3ccncc3)C2)n1,11µM*
CCc1ccc(CNC(=O)c2ccc(-n3c(C)cc4c3CCC(C)C4)cc2)cc1 (centres undefined),13µM*
CC(C)N1C(=O)C2(CCCCC2)C1C(=O)N1CCN(C)CC1 (centres undefined),-18%
C[C@@H]1C(=O)O[C@H]2[C@H]1CC[C@@]1(C)Cc3sc(NS(=O)(=O)c4ccc5c(c4)CN(C(=O)C(F)(F)F)CC5)nc3[C@@H](C)[C@H]21,-16%
CN(C)CCNC(=O)c1ccc(-c2ccc(N3CCCCCC3)nc2)cc1,-15%
Cc1c(C(C)NC(=O)c2cc(=O)[nH]c(=O)[nH]2)cnn1-c1cccc2ccccc12 (centres undefined),-11%
CC(C)NC(=O)N1Cc2[nH]cnc2C[C@H]1c1nc(-c2ccccc2)no1,i
COCCNC(=O)c1nc(-c2cccc(C(F)(F)F)c2)c2ccccn12,i
Cn1nccc1C(=O)N1CC(N(C2CCOCC2)S(C)(=O)=O)C1,-5%
O=C(N[C@@H]1CN(C(=O)Nc2ccccc2)CCC[C@H]1O)c1ccc(OCc2ccccc2)cc1,-16%
COCC(=O)N1C[C@@H]2C[C@H]1C(=O)N(Cc1ccc(OC(F)(F)F)cc1)c1ccccc1O2,i
O=C1CCN(Cc2cccnc2)CCCC(C(=O)N2CCOCC2)CCN1 (centres undefined),6%
Cc1ccc(CN2CCC3(CC2)COc2ccccc2CN3)cc1,6.3µM*
O=C(NCC(F)(F)F)C1CN(Cc2ccccc2)C(=O)N1 (centres undefined),4%[44.1 µM]
O=C(Cc1cccc(C(F)(F)F)c1)N1CCCc2ncc(C(=O)N3CCC[C@@H]3c3ccc(F)cc3)cc21,-4%
Cc1ccc(-n2c(C)cc(C(=O)C(=O)Nc3ccccc3)c2C)c(C)c1,5µM*
CC(=O)Nc1cccc(-c2nnc(SCC(=O)c3cc([N+](=O)[O-])ccc3Cl)o2)c1,i
CC(=O)N1CCC2(CC1)CC(N(Cc1ccc(F)cc1)C1CC1)CCO2 (centres undefined),9%
CCn1nccc1C(=O)N1CC2CC(C1)[C@H]1CCCC(=O)N1C2 (some centres undefined),10%
SMILES,Pf Dd2 growth
COc1cc2c(cc1OC)C(CNC(=O)c1ccccc1Cl)N(C(=O)Nc1ccccc1F)CC2 (centres undefined),-3%
CCOC(=O)c1c(NC(=O)c2ccc(OC)cc2)sc2c1CCCCC2,30%
O=C(NCCN1CCCOC1=O)c1ccc2nc(C3CCCCC3)oc2c1,1%
CCN1C(=O)C2(CCN(S(=O)(=O)c3ccc(Cl)cc3C)CC2)c2ccccc21,1µM*
COc1ccc(N2CCN(CC(O)COc3ccccc3C(C)(C)C)CC2)cc1 (centres undefined),10%
CCOc1ccc(C(=O)N2CCN(c3cc(-c4ccc(F)cc4)[nH]n3)CC2)cc1OCC,i
COc1ccccc1N1CCN(C(=O)c2cc(S(=O)(=O)N3CCC(C)CC3)cn2C)CC1,8.9µM*
Cc1ccc(OCC(=O)c2ccc3c(c2)N(CCCC(=O)N2CCOCC2)C(=O)CO3)cc1C,i
COc1ccc(C(=O)NC2CCN(c3cnn(C)c(=O)c3)CC2)cc1,-1%
Cc1cc(N2CCN(C)CC2)nc2ccc(NC(=O)Nc3ccc(Cl)cc3)cc12,11µM*
Cc1cnc(C(=O)N2CCC3(CCCN(Cc4cccc(F)c4F)C3=O)C2)[nH]1 (centres undefined),-12%
O=C(NC1CC1)C1CCN(C(=O)N2CC3CC(C2)[C@H]2CCCC(=O)N2C3)CC1 (some centres undefined),-12%
CCOc1ccc(-c2cc3nc(C4CCN(C(=O)OC(C)(C)C)CC4)c(C(=O)Nc4cc(OC)ccc4OC)cn3n2)cc1,4µM*
Cc1cc(N2CCN(C)CC2)nc2ccc(NC(=O)c3ccc(C(C)(C)C)cc3)cc12,6.3µM*
Cc1ccccc1CN1CCc2nc(C(=O)Nc3ccccc3)oc2CC1,-15%[44.1 µM]
Cn1nc(C(=O)N2C[C@@H](Oc3cccnc3)C[C@H]2C(=O)N2CCOCC2)c2ccccc21,14%
CC1=C[C@@H](CNC(=O)COc2ccccc2)[C@H](C(C)C)C[C@H]1CC(=O)Nc1ccccn1,i
Cc1ccc(C2(C(=O)N3CCCC4(CC3)CN(C)C(=O)O4)CC2)cc1 (centres undefined),-8%
COCCN1C(=O)[C@H]2CN(Cc3ccccc3OC(F)(F)F)C[C@H]2C1=O,50%
O=C1Nc2ccc(-c3ccccc3)cc2C(=O)N2CCN(C(=O)c3cccnc3)C[C@H]12,-25%[44.1 µM]
Cc1nc(C2CCN(C(=O)CNC(N)=O)CC2)cc(N2CCOCC2)n1,-7%
